About 79,000 compounds went through this panel and 15% of them were active in at least one assay; those are over-represented in the sample as a whole. The source made the active and inactive calls. Cut-off read from the data, not from the text of the source: active = growth inhibition above about 70%; inactive = the rest.
Experiments:
[1] = NCI Yeast Anticancer Drug Screen. Data for the rad50 strain (AID 155);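 note: 0% = growth of vehicle-only cultures of the same strain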; conditions: S. cerevisiae rad50 strain growth inhibition, stronger effect = higher value
Method in brief: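 Relative growth inhibition (compound vs vehicle) was measured in yeast with a defined repair-gene alteration.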

[2] = NCI Yeast Anticancer Drug Screen. Data for the mec2-1 strain (AID 157); conditions: S. cerevisiae mec2-1 strain, stronger effect = higher value
Method in brief: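 Growth inhibition is read against vehicle-treated controls after compound exposure of the mec2-1 yeast strain, which is defective in DNA damage repair or cell cycle control.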

[3] = NCI Yeast Anticancer Drug Screen. Data for the sgs1 mgt1 strain (AID 161);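 note: 0% = growth of cultures given vehicle only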; conditions: S. cerevisiae sgs1 mgt1 strain, stronger effect = higher value
Method in brief: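 Percent growth inhibition was derived by comparing compound-exposed mutant yeast with vehicle-exposed cultures. The strain carries alterations in DNA damage repair.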

[4] = NCI Yeast Anticancer Drug Screen. Data for the cln2 rad14 strain (AID 165);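 note: 0% = growth equal to vehicle treated cultures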; conditions: S. cerevisiae cln2 rad14 strain, stronger effect = higher value
Method in brief: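 Growth inhibition, relative to vehicle-treated controls, is the read-out. The test organism is a yeast strain with defined genetic alterations, cln2 rad14.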

[5] = NCI Yeast Anticancer Drug Screen. Data for the bub3 strain (AID 167); conditions: S. cerevisiae bub3 mutant strain, stronger effect = higher value
Method in brief: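 Screening used yeast with an engineered genetic alteration affecting cell cycle control. Compound-exposed cultures were compared with vehicle cultures, and reduced growth was taken as inhibition.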

[6] = NCI Yeast Anticancer Drug Screen. Data for the mlh1 rad18 strain (AID 175); conditions: S. cerevisiae mlh1 rad18 strain growth inhibition, stronger effect = higher value
Method in brief: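 Cells of a genetically altered yeast strain, deficient in DNA damage repair, were treated with compound. Their growth was then compared with that of vehicle-treated cultures to give inhibition.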

[7] = at 5.0 µM (retest, dose inferred, filed as 0.5)
[8] = at 50.0 µM (retest, dose inferred, filed as 5.0)

Measured: growth inhibition

[O-][n+]1ccccc1Sc1nc(Sc2cccc[n+]2[O-])nc(Sc2cccc[n+]2[O-])n1
active: [1]; [7] 98% | [1]; [8] 99% | [1]; at 50.0 µM 89.8% | [2]; [7] 99% | [2]; [8] 99% | [2]; at 50.0 µM 91.7% | [3]; [7] 99% | [3]; [8] 98% | [3]; at 50.0 µM 92.7% | [4]; [7] 98% | [4]; [8] 98% | [4]; at 50.0 µM 90% | [5]; [7] 98% | [5]; [8] 99% | [5]; at 50.0 µM 90.3% | [6]; [7] 100% | [6]; [8] 99% | [6]; at 50.0 µM 88.4%

CCOC(=O)OCCSCCOC(=O)OCC
inactive: [1]; [7] -14% | [1]; [8] 19% | [1]; at 50.0 µM -4.35% | [2]; [7] -12% | [2]; [8] 36% | [2]; at 50.0 µM 17.6% | [3]; [7] -5% | [3]; [8] 8% | [3]; at 50.0 µM 14.2% | [4]; [7] 15% | [4]; [8] -6% | [4]; at 50.0 µM 13.8% | [5]; [7] -9% | [5]; [8] 18% | [5]; at 50.0 µM 19% | [6]; [7] 0% | [6]; [8] 47% | [6]; at 50.0 µM -9.65%

O=C1C(C(O)(C(F)(F)Cl)C(F)(F)Cl)CCC1C(O)(C(F)(F)Cl)C(F)(F)Cl (stereo not given)
active: [1]; [7] 92% | [1]; [8] 99% | [1]; at 50.0 µM 99.8% | [2]; [7] 95% | [2]; [8] 100% | [2]; at 50.0 µM 99.5% | [3]; [7] 95% | [3]; [8] 99% | [3]; at 50.0 µM 99.8% | [4]; [7] 94% | [4]; [8] 99% | [4]; at 50.0 µM 99.4% | [5]; [7] 78% | [5]; [8] 99% | [5]; at 50.0 µM 98.1% | [6]; [7] 95% | [6]; [8] 99% | [6]; at 50.0 µM 99.5%

O=NNc1ncccc1OCc1ccccc1
inactive: [1]; [7] 9% | [1]; [8] 6% | [1]; at 50.0 µM 56.9% | [2]; [7] 6% | [2]; [8] 6% | [2]; at 50.0 µM 25.6% | [3]; [7] 9% | [3]; [8] 14% | [3]; at 50.0 µM 0.75% | [4]; [7] 7% | [4]; [8] 9% | [4]; at 50.0 µM 3.2% | [5]; [7] 10% | [5]; [8] 13% | [5]; at 50.0 µM -2.9% | [6]; [7] 9% | [6]; [8] 15% | [6]; at 50.0 µM 17.8%

COc1ccc(C2=C/C(=C3\C(=O)Oc4ccccc4C3=O)SS2)cc1
inactive: [1]; [7] 0% | [1]; [8] 32% | [1]; at 50.0 µM -5.95% | [2]; [7] -2% | [2]; [8] 7% | [2]; at 50.0 µM -1.6% | [3]; [7] 2% | [3]; [8] 50% | [3]; at 50.0 µM -3.75% | [4]; [7] 1% | [4]; [8] 36% | [4]; at 50.0 µM 38.5% | [5]; [7] 3% | [5]; [8] 24% | [5]; at 50.0 µM -3.75% | [6]; [7] -2% | [6]; [8] 32% | [6]; at 50.0 µM 1.2%

Reference: PubChem BioAssay (NCI)
